# From PubChem BioAssay (Tox21)
# Inconclusive results are not listed. Entries that show only a call come without a potency. Activity calls are given as the source filed them. The call rests on the fitted dose curve; in most records, active means well fitted activation curve with a large enough effect in the repeat runs; inconclusive means weak or mixed curves; inactive means no such curve, though single readings can be large or run the other way.
# Target: Nuclear receptor subfamily 1 group I member 2 (Homo sapiens) (UniProt O75469)
# Sequence (O75469 whole entry, looked up): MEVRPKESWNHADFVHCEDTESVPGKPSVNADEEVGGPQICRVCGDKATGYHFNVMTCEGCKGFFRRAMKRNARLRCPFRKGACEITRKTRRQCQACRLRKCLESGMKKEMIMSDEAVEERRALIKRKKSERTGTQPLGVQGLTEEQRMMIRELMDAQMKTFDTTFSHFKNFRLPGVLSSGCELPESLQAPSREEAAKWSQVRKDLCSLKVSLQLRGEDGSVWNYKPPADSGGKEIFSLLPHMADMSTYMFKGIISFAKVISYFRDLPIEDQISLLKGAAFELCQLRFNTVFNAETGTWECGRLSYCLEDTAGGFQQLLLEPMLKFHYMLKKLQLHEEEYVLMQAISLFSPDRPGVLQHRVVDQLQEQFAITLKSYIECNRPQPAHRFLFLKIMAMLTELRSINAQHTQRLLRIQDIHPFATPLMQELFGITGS
# Assay: Human pregnane X receptor (PXR) small molecule agonists, qHTS assay (AID 1346982); further: nearly all actives have a fitted effect of over 35% in size
# Settings: PXR-Luc HepG2, CYP3A4 luciferase reporter, 24 h; series mostly up to 92.4 µM
# From the text: National Center for Advancing Translational Sciences [NCATS]
# NIH Chemical Genomics Center [NCGC]
# U.S. Environmental Protection Agency [EPA]
# National Institutes of Environmental Health Sciences [NIEHS]
# National Toxicology Program [NTP]
# The human pregnane X receptor (hPXR) regulates the expression of several drug metabolizing enzymes and induction of these proteins is a major mechanism for developing drug resistance in cancer. One such key enzyme catalyzing the drug metabolism is cytochrome P450 3A4 (CYP3A4). Changes in CYP3A4 expression affect drug metabolism, thereby reducing the therapeutic efficacy and altering toxicological response to a drug and which finally causes adverse drug interaction. To screen Tox21 libraries for compounds that activate hPXR-mediated CYP3A4 gene expression, PXR-Luc HepG2 cells were used.
# PXR-Luc HepG2 cells were dispensed at 2,000 per well in 5uL of assay medium containing 5% charcoal-stripped FBS into white solid bottom 1536-well plates (Corning Life Sciences, Corning, NY) using a Multidrop Combi (Thermo Scientific, Waltham, MA) dispenser. The assay plates were incubated at 37 C and 5% CO2 for 5hr, and then 23nL of compounds dissolved in DMSO and positive control were transferred using a Pintool station (Wako, San Diego, CA). The assay plates were incubated at 37C and 5% CO2 for 24hr. For luciferase read, 4uL of ONE-Glo reagent (Promega Corporation, Madison, WI) was added to each well of the assay plates using Flying Reagent Dispenser (FRD, Aurora Discovery, San Diego, CA) and incubated the assay plates at room temperature for 30min. The luminescence signal was quantified using a ViewLux plate reader (Perkin Elmer, Shelton, CT).
# Potency means the concentration at half of the fitted maximal effect.
row,SMILES,Potency
1,ClC(Br)Br,inactive
2,O=[N+]([O-])c1ccc(CBr)cc1,inactive
3,CCOP(=S)(OCC)SCSP(=S)(OCC)OCC,5.45 µM (active)
4,Fc1cc(Br)ccc1CBr,inactive
5,CCN(CC)C(C)C(=O)c1ccccc1 (stereo not given),inactive
6,CCCCOC(=O)[C@@H](C)Oc1ccc(Oc2ccc(C#N)cc2F)cc1,inactive
7,CCOP(=O)(N=C1SCCS1)OCC,inactive
8,OC(c1ccccc1)(c1ccccc1)C1CCNCC1,inactive
9,CC(C)COP(=O)(OCC(C)C)OCC(C)C,inactive
10,c1coc(-c2nc3ccccc3[nH]2)c1,3.44 µM (active)
11,OCCBr,inactive
12,COC(=O)C1=CCCN(C)C1,inactive
13,CCOP(=S)(OCC)SCSc1ccc(Cl)cc1,10.9 µM (active)
14,CCOP(=S)(OCC)Oc1nc(Cl)n(C(C)C)n1,6.86 µM (active)
15,CCOc1nc(C(Cl)(Cl)Cl)ns1,inactive
16,NC1=NC(=O)C(c2ccccc2)O1 (stereo not given),inactive
17,CCCCc1ccc(O)cc1,inactive
18,ClCCCN1CCN(c2cccc(Cl)c2)CC1,inactive
19,ClCC(Cl)(Cl)Cl,inactive
20,O=C(O)c1ccc2[nH]cc(CCCCN3CC=C(c4ccccc4)CC3)c2c1,inactive

row,SMILES,Potency
1,Cc1cccc(C#N)c1,inactive
2,ClC(Cl)Br,inactive
3,Nc1cnn(-c2ccccc2)c(=O)c1Cl,inactive
4,N#Cc1c(Cl)cccc1Cl,inactive
5,Cc1ncc2n1-c1ccc(Cl)cc1C(c1ccccc1F)=NC2,33.5 µM (active)
6,C=CCC1=C(C)[C@@H](OC(=O)[C@@H]2[C@@H](C=C(C)C)C2(C)C)CC1=O,9.69 µM (active)
7,C#C[C@]1(O)C=C[C@H]2[C@@H]3CCC4=CC(=O)CC[C@@H]4[C@H]3CC[C@@]21CC,29.8 µM (active)
8,CC1=C(C(=O)Nc2ccccc2)S(=O)(=O)CCO1,inactive
9,CCOP(=S)(OCC)Oc1ncn(-c2ccccc2)n1,27.3 µM (active)
10,N#CC(Cl)(Cl)Cl,inactive
11,CC(N)=S,inactive
12,CCC(C)n1c(=O)[nH]c(C)c(Br)c1=O (stereo not given),inactive
13,O=C1OC(CCN2CCCCC2)OC1(c1ccccc1)c1ccccc1 (stereo not given),inactive
14,CN1C(=S)CN=C(c2ccccc2)c2cc(Cl)ccc21,26.6 µM (active)
15,CCC/C(=N\OCC)C1=C(O)CC(CC(C)SCC)CC1=O (stereo not given),48.9 µM (active)
16,Cc1cnc[nH]1,inactive
17,CNNC,inactive
18,O=CNC(N1CCN(C(NC=O)C(Cl)(Cl)Cl)CC1)C(Cl)(Cl)Cl (stereo not given),27.3 µM (active)
19,CCOP(=S)(OCC)Oc1cc(-c2ccccc2)on1,24.3 µM (active)
20,COc1cc(OC)nc(Oc2cccc(Oc3nc(OC)cc(OC)n3)c2C(=O)O)n1,inactive
